Screens from PubChem BioAssay.
MazF activator – activators of E. coli MazEF toxin-antitoxin RNase | P0AE70 | FAM/BHQ RNA-DNA oligo cleavage fluorescence, 5 h | activation, % at 20 µM | 350,000 compounds, 0.32% hits | AID 504720; in the data active means activation above about 50%
Target sequence (P0AE70 whole entry, looked up): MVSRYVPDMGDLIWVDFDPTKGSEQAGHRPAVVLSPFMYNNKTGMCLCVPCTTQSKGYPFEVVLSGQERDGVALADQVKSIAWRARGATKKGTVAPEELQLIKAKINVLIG
BH1578 lux ind – quorum light induction in luxS cqsA deficient V. cholerae; V. cholerae BH1578 lux reporter, luminescence, 6 h; activation, % at 18.7 µM; 350,000 compounds, 0.16% hits; AID 588436; in the data active means activation mostly above about 9.7%, no sharp cut-off; inconclusive means no clear call, values can overlap the other calls; inactive means mostly below about 3.7%
BJeLR lethal – BJeLR cell viability loss; BJeLR (HRASV12) viability, CellTiter-Glo ATP luminescence, 48 h; inhibition, % (no concentration beside the values); 300,000 compounds, 0.17% hits; AID 1554; in the data active means inhibition above about 50%; inconclusive means no clear call, values can overlap the other calls
VHR inh abs – inhibitors of human VHR1 phosphatase (DUSP3); inhibition, % at 13.3 µM; 290,000 compounds, 0.52% hits; P51452; recombinant VHR phosphatase, pNPP absorbance; in the data active means inhibition above about 50%
Target sequence (P51452 whole entry, looked up): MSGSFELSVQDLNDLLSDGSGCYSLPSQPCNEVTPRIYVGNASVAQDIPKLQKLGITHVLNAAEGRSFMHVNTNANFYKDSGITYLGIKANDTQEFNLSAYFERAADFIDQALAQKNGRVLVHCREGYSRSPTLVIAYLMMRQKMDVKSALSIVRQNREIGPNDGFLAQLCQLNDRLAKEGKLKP
PfHsp40 rescue – restores yeast growth despite PfHsp40 toxicity; S. cerevisiae expressing PfHsp40, growth rescue, ATP luminescence; growth rescue, % at 12.5 µM; 340,000 compounds, 0.68% hits; in the data active means growth rescue above about 28%, passing the limit was not always enough; inconclusive means no clear call, values can overlap the other calls;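 further: yeast W303a lacking pdr1 and pdr3 grown in galactose medium; growth measured after three days at 30 °C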
SARS 3CLpro inh – SARS-CoV 3CLpro protease inhibition; recombinant SARS-CoV 3CLpro, quenched FRET peptide cleavage; inhibition, % at 6 µM; 290,000 compounds, 0.14% hits; AID 1706; in the data active means inhibition above about 12%
Hits are given with their value; n = inactive; u = inconclusive; x = not tested or not shown; + = active, no number. The list is not random: actives were taken first. Their share in the collection is about 1.7%.

SMILES	MazF activator	BH1578 lux ind	BJeLR lethal	VHR inh abs	PfHsp40 rescue	SARS 3CLpro inh
CC1=C(C)/C(=N\OS(=O)(=O)c2ccccc2)C=CC1=O	n	n	84.3	n	637.4	n
COc1ccccc1OC(C)C(=O)Nc1ccc2c(c1)OCCO2 (configuration not stated)	n	n	n	56	n	n
COC(=O)c1ccc2c(c1)C(C)(C)C(/C=C/c1ccc(OC)c(OC)c1OC)=[N+]2C	n	n	52	n	n	n
Cc1ccccc1S(=O)(=O)N1[C@@H](c2ccc(Br)cc2)C(C(=O)O)=CC[C@H]1c1ccc(Cl)cc1	n	n	x	x	n	x
CCn1c(SCC(=O)NCC(=O)Nc2ccc(F)cc2)nnc1-c1cccs1	n	25	n	n	n	n
COc1ccc(Cl)cc1C(=O)NN=C1CCCC1	n	n	n	x	82	x
N/C(=N\OC(=O)c1ccccc1F)c1cccc([N+](=O)[O-])c1	n	n	n	51.3	n	n
COc1ccc(NC(=O)N(C)C[C@@H]2OCc3cn(nn3)CCCC(=O)N([C@H](C)CO)C[C@H]2C)cc1	n	n	x	x	x	x
CC(=O)Nc1ccc(S(=O)(=O)NC(C)C(=O)OCC(=O)Nc2ccc(F)cc2Cl)cc1 (configuration not stated)	n	n	x	x	x	x
Oc1ccccc1-c1nnc(SCCN2CCOCC2)n1Cc1ccccc1	n	n	n	n	249	n
COc1ccc(S(=O)(=O)N(C)CC(=O)NCCN2CCOCC2)cc1Cl	n	n	n	n	n	n
C=CC(n1cncn1)C(O)(c1ccccc1)c1ccccc1 (configuration not stated)	n	n	n	x	146	x
Cc1ccc(C)c(NC(=O)CCN2C(=O)c3ccccc3C2=O)c1	n	n	n	n	n	n
Cc1ccc2c(N)c(C)ccc2c1	n	n	n	n	n	n
O=C(Nc1ccc(C(O)c2ccccc2)cc1)[C@@H]1O[C@H](CO)[C@H](O)[C@H](O)[C@H]1O (some centres not stated)	x	n	x	x	x	x
CSc1cccc(NC(=O)/C=C/c2cccc(Cl)c2)c1	n	n	n	n	245	n
CN1/C(=C/C(=O)c2cccs2)Sc2ccccc21	x	n	n	n	n	n
CCOC(=O)C1CCN(c2nc3ccccc3nc2C(C#N)C(=O)OC(C)C)CC1 (configuration not stated)	351.3	n	n	n	n	n
Nc1nc(-c2ccc(Oc3ccccc3)cc2)cs1	n	n	n	n	185	n
COC1=C(N)C(=O)c2nc(-c3nc(C(=O)O)c(C)c(-c4ccc(OC)c(OC)c4O)c3N)ccc2C1=O	n	179.2	x	n	n	n
CC(=O)Oc1oc(-c2ccccc2)nc1C=Nc1ccccc1	n	n	n	52	n	n
COc1cc(OC)cc(C(=O)NC(=S)NNC(=O)[C@H]2C[C@@H]2c2ccccc2)c1	n	n	n	n	n	n
Oc1[nH]c(N=C2N=c3ccccc3=N2)c2ccccc12	56	n	54	n	n	n
O=C(Nc1nc(-c2ccccc2)c(-c2ccccc2)o1)c1ccc(F)cc1	n	n	n	n	417.9	n
O=C(NNC1=C(C(=O)C(F)(F)F)CCC1)c1cccc(Cl)c1	n	n	n	n	54.0	n
SMILES	MazF activator	BH1578 lux ind	BJeLR lethal	VHR inh abs	PfHsp40 rescue	SARS 3CLpro inh
COc1ccc(C(=O)NCc2ccon2)cc1OC1CCN(C(C)C)CC1	n	n	n	n	n	n
O=S(=O)(NC1CC2CCC1C2)c1ccc(Br)cc1 (configuration not stated)	n	n	n	n	67	n
CCCCCc1ccc(OCCOCCn2c[n+](C)c3ccccc32)c(CCCCC)c1	n	n	n	n	55.3	n
CN(C)c1ccc(/C=C2/C[N+](C)(C)C/C(=C/c3ccc(N(C)C)cc3)C2=O)cc1	n	n	x	x	n	x
CCOc1ccccc1NC(=O)COC(=O)C1COc2ccccc2O1 (configuration not stated)	n	n	x	x	x	x
CCOc1ccc(NC(=O)CN(C)C(=O)c2cc3c(s2)CCC3)cc1OCC	n	n	x	x	x	x
Cc1cc(C)n(CCCN2C(=O)c3cccc4cccc(c34)C2=O)n1	n	n	n	n	n	n
COc1ccc(CNC(=O)C(C#N)c2nc3ccccc3nc2N2CCCC2)cc1 (configuration not stated)	+	n	n	n	n	n
CN(C(=O)CS(=O)(=O)c1cn(CC(=O)N2CCCC2)c2ccccc12)c1ccccc1	n	n	n	n	n	n
COC(=O)c1c(C)oc2c1cc(NS(=O)(=O)c1ccc(C(=O)O)cc1)c1ccccc12	n	n	n	n	n	n
CCCn1c(=N)c(C(=O)NC2CCCC2)cc2c(=O)n3cccc(C)c3nc21	n	16.7	n	n	n	n
CCOc1ccc(NS(=O)(=O)c2ccc(C(=O)NCC(c3ccco3)N3CCCC3)cc2)cc1 (configuration not stated)	52.2	n	x	x	n	x
O=P(Nc1ccccc1)(Nc1ccccc1)c1ccccc1	n	n	x	x	43	x
CCOC(=O)C(C(=O)OCC)C(=O)c1cc(OC)c(OC)c(OC)c1	n	n	n	52	n	n
O=C1c2ccccc2C2=Nc3ccccc3SC(c3ccc(Cl)cc3)C12 (configuration not stated)	n	n	n	n	n	n
COc1ccc2c(c1)OC[C@H]1[C@H]2N2C(=O)c3cc(OC)ccc3NC(=O)[C@@]2(C)[C@H]1c1ccccc1	n	n	x	x	116.5	x
Cn1cnc([N+](=O)[O-])c1Sc1nc(N)nc2c1ncn2C1CC(O)C(CO)O1 (configuration not stated)	n	n	x	x	n	x
O=C(CN1C(=O)C2CC=CCC2C1=O)NC1CCCCC1 (configuration not stated)	n	n	n	n	n	n
Cc1ccc2oc(C(=O)N(Cc3ccncc3)CC3CCCO3)c(C)c2c1 (configuration not stated)	n	n	n	n	n	n
CCOC(=O)C1CCN(S(=O)(=O)c2cn(C)c(=O)n(C)c2=O)CC1	n	n	n	n	n	n
CC(=NNC(=S)N1CCC1)c1ccccn1	n	n	x	x	34.3	x
O=C(c1ccc2c(c1)OCCO2)N1CCN(Cc2c(F)cccc2Cl)CC1	n	n	x	x	n	x
Cc1ccc2[nH]c(=O)c(C3C(C#N)=C(N)Oc4c3ccc3cccnc43)cc2c1 (configuration not stated)	n	n	n	n	84.4	n
Cc1c(N2C(=O)SC(CC(=O)O)C2=O)c(=O)n(-c2ccccc2)n1C (configuration not stated)	n	36	x	n	n	n
CNC(=S)N/N=C/c1cc(Br)cc(Br)c1O	n	n	n	n	u	n
Cc1ccc(C(=O)COC(=O)COc2ccccc2[N+](=O)[O-])s1	n	n	x	x	n	x
O=C(NCC(=O)N1CCN(Cc2ccccc2)CC1)c1ccc(Cl)cc1	n	n	n	57	n	n
Cc1cccc(C(=O)N2CCN(Cc3nc4sc5c(c4c(=O)[nH]3)CCCC5)CC2)c1	n	n	n	n	n	n
